# Only a selection was taken, and hits are over-represented in it overall.
# Marburg entry inh: Marburg virus entry inhibition; Marburg virus pseudotyped entry inhibition, cell reporter; Potency, µM (series often up to 37.8 µM), without a hit: at the highest dose activity change, negative = inhibition, hits mostly inhibitors; 1.8% of 300,000 active; AID 540276; calls by dose curve; tested in HEK293 cells; also: potency is read from the fitted curve at half-maximal effect; % is scaled to controls: 0 for no effect and ±100 for the full control effect
# CHX counter: counter-screen hit for Shiga toxin inhibitors, cycloheximide; cell reporter, cycloheximide protein synthesis inhibition counterscreen; max response, %; 12% of 300,000 active; AID 2314; in the data active = max response mostly above about 13%, no sharp cut-off; inactive = mostly below about 14%; also: read at 38.3 µM for the half of the compounds with a filed dose; 0% is about no effect
# Shiga toxin inh: inhibitors of Shiga toxin in Vero cells. inhibition, % at 38.7 µM. Vero cells, Shiga toxin protein synthesis inhibition reporter. 9.2% of 290,000 active; in the data active = inhibition mostly above about 28%, no sharp cut-off; inactive = mostly below about 43%; also: 0% is about no effect
# Lassa entry inh: blocks Lassa virus binding to or entry into cells; Potency, µM (series often up to 37.9 µM), for inactives: top-dose activity change, negative = inhibition, hits mostly inhibitors; 1.2% of 300,000 active; Lassa virus pseudotype entry inhibition, cell reporter; calls by dose curve; tested in HEK293 cells; also: potency is read from the fitted curve at half-maximal effect; % is scaled to controls: 0 for no effect and ±100 for the full control effect; nearly all actives have a fitted effect of over 50% in size
# AMA1 RON2 block: AMA1-RON2 (P. falciparum) interaction inhibition; Potency, µM (top dose mostly 58.2 µM), for the others: top-dose activity change, negative = inhibition, usual class: inhibitors; AID 720542; AlphaScreen AMA1-biotinylated RON2 peptide binding; 0.2% of 360,000 active; active = well fitted inhibition curve with a large enough effect; inconclusive = small, poorly fitted or top-dose-only effect; inactive = no such curve, though single readings can be large or run the other way;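 also: potency is read from the fitted curve at half-maximal effect; 0% = vehicle wells and -100% = peptide control; nearly all actives have a fitted effect of over 45% in size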
#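 AMA1 (3D7) with his tag at 25 nM final met compounds first, then biotinylated RON2 peptide at 25 nM; detection used donor plus acceptor beads, 10 µg/mL apiece, read by AlphaScreen after 30 min at room temperature.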
# * hit, by the source's call; u = inconclusive; x = no result given; [ ] = remark or other dose.
SMILES,Marburg entry inh,CHX counter,Shiga toxin inh,Lassa entry inh,AMA1 RON2 block
CCN(CC)S(=O)(=O)c1ccc(NC(=O)c2ccc(NS(C)(=O)=O)cc2)cc1,8.2%,-2.4,-5.7,-23.5%,-1.8%
Cc1ccccc1OC1CCN(C(=O)C2CCC(=O)N(C3CCCC3)C2)CC1 (stereo not drawn),x,-0.9,4.4,x,0.5%
O=C(Nc1ccc(C(F)(F)F)cc1)c1ccccc1,x,x,x,x,3.3%
COc1ccc(/C=N\NC(=O)c2cc(O)c(O)c(O)c2)cc1COc1ccc(C(=O)OCC(C)C)cc1,x,5.9,30.0,x,47.4%
COC(=O)c1ccc(NC(=O)CCc2c(C)nn(-c3ccc(N4CCCCC4)nn3)c2C)cc1,x,x,x,27.4%[46.1 µM],x
CC(C)CN(CCC(=O)O)CC(C)C,-1.0%,1.1,-12.8,-1.4%,-6.5%
COc1ccc(N2C(=O)CS/C2=N\C(=S)Nc2ccccc2)cc1,-20.4%,-1.3,32.4,u,36.5%
O=C(NCc1n[nH]c(=S)n1-c1ccc(Cl)c(Cl)c1)c1ccco1,-5.3%,-2.5,-5.3,0.8%,31.0%
Cc1ccnc(SC2CC(=O)N(c3ccc(F)cc3)C2=O)n1 (stereo not drawn),1.6%,-3.2,-14.4,14.9%,-17.4%
CCc1c(C)nc2cc(-c3cc(OC)cc(OC)c3)nn2c1N1CCCC1,3.66µM*,-3.8,-10.2,-24.8%,-1.4%
CC(NCC1COc2ccccc2O1)C1COc2ccccc2O1 (stereo not drawn),5.1%[46.1 µM],5.8,-4.3,u,-29.3%
Cc1nc(NC(=O)c2ccccc2)sc1-c1csc(Nc2ccc(Cl)cc2Cl)n1,0.0%,15.2,56.0,x,x
O=C(Nc1cccc(O)c1)c1ccc(C(F)(F)F)cc1,u,30.5*,68.6*,u,-3.2%
C=CCNC(=O)/C(C#N)=C/c1ccc(OS(=O)(=O)c2ccc(C)cc2)c(OC)c1,u,1.4,21.2,12.6µM*,1.5%[2.32 µM]
CCn1c(C)nc2cc(C(=O)NNC(=S)Nc3ccc(Cl)cc3Cl)ccc21,12.6%,16.4*,10.9,3.1%,16.0%
CCCOc1ccc(-c2nnn(CC(=O)OCC)n2)cc1,24.1%,20.2*,44.1,15.3%,u
CC1CN(C(=O)c2cc3cc(Cl)ccc3[nH]2)CC(C)O1 (stereo not drawn),x,10.0,-5.5,x,7.4%
CN(C)c1ccc(CNC(=O)Cn2ccc3cc(S(=O)(=O)N4CCCCCC4)ccc32)cc1,x,x,x,5.1%[46.1 µM],x
C[C@@H](c1ccccc1)N1C(=O)[C@@H]2[C@H]3[C@H](O)[C@H](O)CC(=NOC[C@@H](O)COCc4ccco4)[C@H]3CC[C@H]2C1=O,1.0%[14.2 µM],x,x,x,x
NC(=O)c1ccsc1NC(=O)c1ccc(S(=O)(=O)N2CCCCC2)cc1,x,46.0*,65.5*,x,10.4%
N#C/C(=C\c1c(Cl)cccc1Cl)c1nc2ccccc2[nH]1,u,14.1*,35.9,u,20.7%
CC(C)Oc1ccc(CNC(=O)Cn2ncn3nc(-c4cccs4)cc3c2=O)cc1,16.9%[46.1 µM],x,x,0.1%[46.1 µM],x
Cc1cc(C)cc(NC2=C(N)C(=O)c3ccccc3C2=O)c1,x,42.6*,121.5*,x,u
Cc1ccc(N2CN=c3s/c(=C\c4cccnc4)c(=O)n3C2)cc1,-20.5%[46.1 µM],19.7*,27.5,7.0%,0.5%
CC(C)C(=O)Nc1nnc(SCC(=O)NCc2cccs2)s1,u,-1.8,-4.7,0.0%,35.3%
SMILES,Marburg entry inh,CHX counter,Shiga toxin inh,Lassa entry inh,AMA1 RON2 block
CCCCN(CCCC)CCCOC(=O)c1ccc(N)cc1,-20.6%,-4.4,11.3,-24.3%,-0.8%
Nc1c(C(=O)Nc2ccc(Cl)c(C(=O)O)c2)sc2nc3c(cc12)CCCC3,-15.4%,18.1,8.3,u,2.4%
O=C(O)CCCNc1cc(N2CCC3(CC2)OCCO3)c2noc3c2c1C(=O)c1ccccc1-3,-6.5%,24.3*,53.5*,x,x
CN(C(=O)C1CCC(=O)N(Cc2cccc(F)c2)C1)C1CCCCC1 (stereo not drawn),24.1%[46.1 µM],86.9*,121.4*,-1.1%[46.1 µM],-0.1%
O=C1C(C=NCc2ccccn2)=C(O)c2ccccc21,7.8%,58.8*,136.3*,u,87.8%
Cc1cccc(Nc2nnc(SCC(=O)Nc3ccccc3[N+](=O)[O-])s2)c1C,u,26.7*,42.8,u,29.0%
CCOC(=O)c1cc(NC(=O)c2ccccc2)c(=O)oc1C(F)(F)F,1.3%[46.1 µM],27.4*,15.5,-1.2%,-15.4%
Cc1ccc(NC(=O)CC(=O)Nc2ccc(C)cc2C)c(C)c1,x,7.4,2.8,x,-2.5%
CN(C)S(=O)(=O)c1ccc(C(=O)NNC(=O)C23CC4CC(CC(C4)C2)C3)cc1,22.0%,x,x,-2.8%,-1.7%[11.6 µM]
CC[C@H](C)[C@H](NC(=O)[C@H](CCC(=O)O)NC(=O)[C@H](CO)NC(=O)[C@@H](NC(=O)[C@H](C)N)C(C)C)C(=O)N[C@@H](CCC(N)=O)C(=O)N[C@@H](CC(C)C)C(=O)N[C@@H](CCSC)C(=O)N[C@@H](Cc1cnc[nH]1)C(=O)N[C@@H](CC(N)=O)C(=O)N[C@@H](CC(C)C)C(=O)NCC(=O)N[C@@H](CCCCN)C(=O)N[C@@H](Cc1cnc[nH]1)C(=O)N[C@@H](CC(C)C)C(=O)N[C@@H](C)C(=O)N[C@@H](CO)C(=O)N[C@H](C(=O)N[C@@H](CCC(=O)O)C(=O)N[C@@H](CCCNC(=N)N)C(=O)N[C@@H](CCSC)C(=O)N[C@@H](CCC(N)=O)C(=O)N[C@@H](Cc1c[nH]c2ccccc12)C(=O)N[C@@H](CC(C)C)C(=O)N[C@@H](CCCNC(=N)N)C(=O)N[C@@H](CCCCN)C(=O)N[C@@H](CCCCN)C(=O)N[C@@H](CC(C)C)C(=O)N[C@@H](CCC(N)=O)C(=O)N[C@@H](CC(=O)O)C(=O)N[C@H](C(=O)N[C@@H](Cc1cnc[nH]1)C(=O)N[C@@H](CC(N)=O)C(=O)N[C@@H](Cc1ccccc1)C(=O)O)C(C)C)C(C)C,x,-3.6,8.3,x,x
Cc1ccc(NC2=CC(=O)CC(c3ccco3)C2)c(N)c1 (stereo not drawn),u,37.4*,79.0*,-14.7%,70.3%
CCc1ccc2c(c1)[C@H]1OCC[C@H]1[C@@H](c1cccs1)N2,u,26.4*,42.2*,-13.2%,-2.5%[2.32 µM]
c1ccc2c(c1)Cc1cc3ccccc3nc1-2,u,25.8*,62.1*,u,-2.6%
Nc1ccc2nc(CCc3ccccc3)[nH]c2c1,u,71.4*,22.5*,u,-2.3%
Clc1ccc(-c2nn3c(C4COc5ccccc5O4)nnc3s2)cc1 (stereo not drawn),4.0%,20.0*,-3.5,6.51µM*,5.7%
COc1cc(C(O)c2nc(-c3cccs3)cs2)ccc1F (stereo not drawn),x,x,x,x,-3.7%
CC(/C=C1\SC(=Nc2cccnc2)NC1=O)=C\c1ccccc1,u,-1.0,6.4,u,-5.5%
Cc1cc(-n2c(C)cc(C(=O)COc3ccc(F)c(F)c3)c2C)no1,x,x,x,x,3.0%
COc1ccc(NC(=O)c2ccc3c(c2)OCO3)cc1,x,33.2*,43.9,x,2.4%
CCN(C(=O)COC(=O)CNS(=O)(=O)c1ccc(SC)c([N+](=O)[O-])c1)C1CCCCC1,u,x,x,-3.6%,23.6%
CCOC(=O)C1=C(COC(=O)/C=C/c2ccccc2Cl)NC(=O)NC1C (stereo not drawn),16.0%,48.9*,55.7*,12.9%,-7.7%
CCOc1ccc(CCNC(=O)CCCc2nnc3n(CCCOC)c(=O)c4sccc4n23)cc1,x,x,x,7.4%[46.1 µM],x
O=[N+]([O-])c1ccc(/C=N/NC(=S)Nc2ccccc2F)o1,20.2%,34.4*,21.1,u,19.3%
Nc1nc(SCC(=O)N2CCCc3ccccc32)n[nH]1,x,x,x,x,0.0%
COc1ccccc1C=CC1=CC2(C)CC1(C)C(c1ccccc1OC)CC2=O (stereo not drawn),-29.1%[14.2 µM],x,x,x,x
SMILES,Marburg entry inh,CHX counter,Shiga toxin inh,Lassa entry inh,AMA1 RON2 block
CCOc1cc(-c2ccc(OC(=O)c3ccc(C)cc3)c(OC)c2)cc(=O)c2c(C)oc(C)c12,20.8%[46.1 µM],x,x,6.0%[46.1 µM],x
COCCCN=Cc1c(C)[nH]n(-c2ccc(Br)c(C)c2)c1=O,u,49.4*,37.8*,11.2µM*,8.3%
CCN(CC1CCCO1)C(=O)c1cc(COc2cc(C)c(Cl)c(C)c2)on1 (stereo not drawn),x,43.8*,72.8*,x,19.8%
O=c1c2ccccc2nnn1CSc1nnc2ccccn12,u,33.9*,99.0*,-12.3%,-1.0%
Cc1ccccc1-n1nc2c(c1NC(=O)C(C)(C)C)CS(=O)(=O)C2,x,0.7,-0.7,x,-1.1%
COc1ccc(-c2nc3c(c4c2C[C@H](c2ccccc2)OC4)CN(S(=O)(=O)c2ccc(Cl)c4nonc24)CC3)c(C)c1,0.9%[14.2 µM],x,x,u,x
CN[C@@H]1C[C@H](c2ccc(Cl)c(Cl)c2)c2ccccc21,4.61µM*,x,x,x,x
O=C(Cc1ccc([N+](=O)[O-])cc1)c1ccc(O)cc1O,x,16.2*,61.2*,x,-2.4%
C=CCOC(=O)N[C@H](/C(C(=O)OC)=C(\C)NCc1ccccc1)c1cccc(OC)c1,-13.4%[14.2 µM],x,x,x,x

# High-throughput results deposited in PubChem by National Center for Advancing Translational Sciences (NCATS).
